A short description of assay [1]: qHTS assay for small molecule agonists of the p53 signaling pathway (AID 651631; calls by dose curve; further: nearly all actives have a fitted effect of over 15% in size; further: potency means the concentration at half of the fitted maximal effect). The essentials:
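p53RE-bla HCT-116 cells; compounds 16 h, 37 °C; LiveBLAzer B/G FRET substrate 2 h RT; fluorescence intensity read-out, qHTS format.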
(qHTS replaces the single test concentration by a dilution series.)

The nature of assay [2]: qHTS assay for small molecules that induce genotoxicity in human embryonic kidney cells expressing luciferase-tagged ATAD5 - cell viability (AID 651634; calls by dose curve; further: nearly all actives have a fitted effect of over 25% in size). In a few lines:
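HEK293T cells carrying luciferase-tagged ATAD5, 2,000 cells/well, exposed to compound for 15.5 hr at 37C. Viability read as live-cell protease activity by CellTiter-Fluor fluorescence after 30 min at 37C.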

Assay [3] is described as follows: qHTS assay for small molecule disruptors of the mitochondrial membrane potential (AID 720635). Further: potency means the concentration at half of the fitted maximal effect. In a few lines: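 HepG2 cells (2,000/well) attached overnight at 37C, then took compound for 1 hr at 37C, 5% CO2. Mito-MPS dye was added for 30 min; fluorescence was read at 490/535 nm (monomers) and 540/590 nm (aggregates).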
Assay [4] in a line: qHTS assay to test for compound auto fluorescence at 590 nm (red) in HepG2 cells (AID 720674). In a few lines: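 Rose Bengal sodium served as the red fluorophore standard. HepG2 monolayers (overnight attachment, MEM with 10% FBS) were exposed to test compounds for 1 hr at 37 C and read at Ex 540/Em 590 nm.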
Assay [5] in a line: qHTS assay to test for compound auto fluorescence at 460 nm (blue) in HEK293 cells (AID 720678). In a few lines:
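Measured: blue fluorescence (Ex 405/Em 460 nm) of compound-treated HEK293 cells, incubated overnight at 37C with 5% CO2 and scaled to triamterene equivalents.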

The nature of assay [6]: qHTS assay to test for compound auto fluorescence at 535 nm (green) in HEK293 cells (AID 720680).
The target in assay [7] is Glucocorticoid receptor (Homo sapiens) (UniProt P04150). Nature of the assay: qHTS assay to identify small molecule agonists of the glucocorticoid receptor (GR) signaling pathway (AID 720691; active means well fitted activation curve with a large enough effect in the signal ratio in the repeat runs, not every such curve was filed as active; the % refers to the signal ratio). In a few lines:
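GR-bla HeLa cells carrying a GRE-driven beta-lactamase reporter, exposed to compounds for 18 h at 37 C. Reporter activation read as fluorescence after 2 h with LiveBLAzer B/G FRET substrate at room temperature.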

Assay [8] is described as follows: qHTS assay for identifying genotoxic compounds that show differential cytotoxicity against isogenic chicken DT40 cell lines with known DNA damage response pathways - wild type cell line (AID 743012). Further: nearly all actives have a fitted effect of over 60% in size. Further: potency means the concentration at half of the fitted maximal effect. In a few lines: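 Wild-type DT40 cells (300/well) exposed to compounds for 40 hours at 37 C/5% CO2. Viability read by CellTiter-Glo luminescence after 30 min at room temperature.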

Assay [9] is described as follows: qHTS assay for identifying genotoxic compounds that show differential cytotoxicity against isogenic chicken DT40 cell lines with known DNA damage response pathways - Rev3 mutant cell line (AID 743014). Further: nearly all actives have a fitted effect of over 55% in size.
Assay [10] is described as follows: qHTS assay for identifying genotoxic compounds that show differential cytotoxicity against isogenic chicken DT40 cell lines with known DNA damage response pathways - Rad54/Ku70 mutant cell line (AID 743015). Further: nearly all actives have a fitted effect of over 60% in size.
A short description of assay [11]: qHTS assay to identify small molecule antagonists of the thyroid receptor (TR) signaling pathway (AID 743065). Further: series mostly up to about 70 µM; nearly all actives have a fitted effect of over 55% in size. In a few lines:
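GH3.TRE-Luc rat pituitary cells carrying two TR response elements driving luciferase were plated for 4 h, given compound plus 1 nM T3 (final), and incubated 23.5 h at 37 C. ONE-Glo luminescence measured reporter inhibition; CellTiter-Fluor fluorescence tracked cytotoxicity.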

In assay [12] the test system is thyroid hormone receptor (rat, GH3 cells). The experiment in a line: qHTS assay to identify small molecule agonists of the thyroid receptor (TR) signaling pathway (AID 743066; calls by dose curve; further: potency means the concentration at half of the fitted maximal effect).
For assay [13], the target named is Peroxisome proliferator-activated receptor gamma (Homo sapiens) (UniProt P37231). Nature of the assay: qHTS assay to identify small molecule agonists of the peroxisome proliferator-activated receptor gamma (PPARg) signaling pathway (AID 743094; active means well fitted activation curve with a large enough effect in the signal ratio in the repeat runs, not every such curve was filed as active; the % refers to the signal ratio). The essentials:
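GeneBLAzer PPARg UAS-bla HEK293H cells were plated, rested 5 h, then exposed to compounds for 17 h at 37C. Beta-lactamase activity was read by LiveBLAzer B/G FRET substrate fluorescence after 1 h at room temperature.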

In assay [14] the target is Nuclear receptor subfamily 1 group I member 2 (Homo sapiens) (UniProt O75469). Nature of the assay: Human pregnane X receptor (PXR) activation by small molecules, qHTS assay (AID 1346985). Further: nearly all actives have a fitted effect of over 40% in size. The essentials: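 DPX-2 cells (HepG2 co-transfected with a PXR response element and a CYP3A4-promoter luciferase construct) were seeded at 2,000 per well, rested 5 hr at 37C, then exposed to DMSO-dissolved compounds for 24 hr. Activation was read as luciferase luminescence.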

The nature of assay [15]: qHTS assay to test for compound auto fluorescence at 590 nm (red) in HEK293 cell free culture (AID 720683). In a few lines: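 Tox21 10K library compounds were pinned into cell-free DMEM with 10% FBS and fluorescence was read at excitation 540 nm. Activity is expressed as Rose Bengal sodium equivalency.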
The nature of assay [16]: qHTS assay to identify small molecule antagonists of the glucocorticoid receptor (GR) signaling pathway - cell viability counter screen (AID 720693). Further: nearly all actives have a fitted effect of over 55% in size.
Assay [17] in a line: qHTS assay to identify small molecule antagonists of the thyroid receptor (TR) signaling pathway - cell viability counter screen (AID 743064). Further: nearly all actives have a fitted effect of over 50% in size. In a few lines: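 GH3.TRE-Luc cells, 4 h pre-plating; cpd + T3 1 nM final; 37 °C 23.5 h; CellTiter-Fluor 30 min; fluorescence read.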
Assay [18] has as its target Estrogen receptor (Homo sapiens) (UniProt P03372). Nature of the assay: qHTS assay to identify small molecule agonists of the estrogen receptor alpha (ER-alpha) signaling pathway (AID 743075; calls by dose curve;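 further: HEK293 GripTite cells with ER-alpha and UAS-driven beta-lactamase reporter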).
Assay [19] in a line: qHTS assay to identify small molecule antagonists of the estrogen receptor alpha (ER-alpha) signaling pathway using the BG1 cell line (AID 743080; calls by dose curve;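 further: BG1 cells stimulated with 17beta-estradiol alongside compound; series mostly up to about 70 µM; nearly all actives have a fitted effect of over 25% in size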). The essentials: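 Quantitative HTS on the Tox21 10K library: BG1 cells with endogenous ER-alpha and ERE-luciferase reporter, 17beta-estradiol stimulation, 21.5 h compound exposure, luminescence endpoint with parallel fluorescence cytotoxicity counter-read.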

Assay [20] can be described thus: qHTS assay to identify small molecule that activate the aryl hydrocarbon receptor (AhR) signaling pathway - cell viability counter screen (AID 743086).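 Further: HepG2 liver cells carrying the AhR DRE luciferase reporter; series mostly up to about 70 µM; nearly all actives have a fitted effect of over 45% in size.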 In a few lines: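 HepG2-AhR-luc (HG2L7.5c1) cells, 4000/well, were preincubated 5 h at 37C, exposed to compound in qHTS format for 24 hr at 37C, then given CellTiter-Fluor for 30 min; viability was read as fluorescence in the reporter wells.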

Records with an inconclusive call do not appear. The source made the active and inactive calls. Unless noted, the call rests on the fitted dose curve; in most records, active means well fitted curve in the direction sought with a large enough effect in the repeat runs; inconclusive means weak or mixed curves; inactive means no such curve, though single readings can be large; an effect the other way counts as inactive or inconclusive.

Estrogen receptor (Homo sapiens), sequence (P03372 whole entry, looked up): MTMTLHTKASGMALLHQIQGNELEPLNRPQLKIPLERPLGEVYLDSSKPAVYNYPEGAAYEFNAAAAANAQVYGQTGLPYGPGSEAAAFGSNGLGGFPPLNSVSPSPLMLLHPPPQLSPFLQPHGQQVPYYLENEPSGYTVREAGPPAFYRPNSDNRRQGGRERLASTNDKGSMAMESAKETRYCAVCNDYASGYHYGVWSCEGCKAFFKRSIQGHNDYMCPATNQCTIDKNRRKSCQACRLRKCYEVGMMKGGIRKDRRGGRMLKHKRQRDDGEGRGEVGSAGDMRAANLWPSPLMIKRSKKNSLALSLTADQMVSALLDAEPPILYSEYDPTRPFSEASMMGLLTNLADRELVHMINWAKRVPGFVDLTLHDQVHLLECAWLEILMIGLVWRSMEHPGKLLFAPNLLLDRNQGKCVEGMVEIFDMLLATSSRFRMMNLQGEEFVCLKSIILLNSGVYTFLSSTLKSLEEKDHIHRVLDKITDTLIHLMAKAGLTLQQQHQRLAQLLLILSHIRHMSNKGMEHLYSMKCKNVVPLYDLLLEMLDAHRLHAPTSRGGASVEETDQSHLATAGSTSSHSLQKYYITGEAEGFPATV
Peroxisome proliferator-activated receptor gamma (Homo sapiens), sequence (P37231 whole entry, looked up): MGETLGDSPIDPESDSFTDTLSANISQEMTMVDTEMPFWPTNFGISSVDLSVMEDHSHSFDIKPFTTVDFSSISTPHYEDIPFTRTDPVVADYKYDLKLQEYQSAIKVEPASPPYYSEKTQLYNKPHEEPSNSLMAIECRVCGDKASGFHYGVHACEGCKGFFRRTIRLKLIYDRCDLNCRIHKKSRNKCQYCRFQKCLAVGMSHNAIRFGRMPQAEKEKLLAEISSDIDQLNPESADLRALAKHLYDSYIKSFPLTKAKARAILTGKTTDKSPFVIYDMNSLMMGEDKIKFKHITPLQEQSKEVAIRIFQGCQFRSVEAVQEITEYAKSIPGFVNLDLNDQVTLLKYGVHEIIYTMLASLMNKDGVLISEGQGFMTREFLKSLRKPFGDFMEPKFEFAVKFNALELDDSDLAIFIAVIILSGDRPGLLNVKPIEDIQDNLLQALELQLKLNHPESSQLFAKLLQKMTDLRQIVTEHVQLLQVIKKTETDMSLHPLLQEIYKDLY
Glucocorticoid receptor (Homo sapiens), sequence (P04150 whole entry, looked up): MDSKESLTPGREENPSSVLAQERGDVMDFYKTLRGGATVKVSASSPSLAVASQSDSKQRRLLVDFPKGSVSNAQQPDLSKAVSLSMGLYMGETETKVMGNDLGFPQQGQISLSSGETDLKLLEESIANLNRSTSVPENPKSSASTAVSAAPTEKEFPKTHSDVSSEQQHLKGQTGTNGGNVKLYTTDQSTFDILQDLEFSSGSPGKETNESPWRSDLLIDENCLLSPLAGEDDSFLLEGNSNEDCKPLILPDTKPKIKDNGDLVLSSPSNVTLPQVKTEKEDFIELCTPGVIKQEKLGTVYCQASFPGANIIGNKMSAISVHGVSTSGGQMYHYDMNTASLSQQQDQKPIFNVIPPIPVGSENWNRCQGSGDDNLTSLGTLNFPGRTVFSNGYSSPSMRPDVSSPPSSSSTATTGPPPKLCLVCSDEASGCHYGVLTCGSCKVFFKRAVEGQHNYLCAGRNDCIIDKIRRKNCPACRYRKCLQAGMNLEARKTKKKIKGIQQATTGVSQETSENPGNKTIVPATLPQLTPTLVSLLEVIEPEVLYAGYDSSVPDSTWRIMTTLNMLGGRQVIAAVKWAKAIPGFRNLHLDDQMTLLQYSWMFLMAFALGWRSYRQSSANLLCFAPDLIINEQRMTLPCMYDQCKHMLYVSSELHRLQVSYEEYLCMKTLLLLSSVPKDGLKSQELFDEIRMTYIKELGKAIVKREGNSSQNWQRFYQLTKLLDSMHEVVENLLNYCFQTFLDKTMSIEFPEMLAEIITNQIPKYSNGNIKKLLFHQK

Regarding `CCc1cccc(C)c1N`, in [1], the Potency entry is “inactive”.
Consider `C[C@@H](CO)NC(=O)[C@@H]1C=C2c3cccc4[nH]cc(c34)C[C@H]2N(C)C1`, for which the Potency result in assay [1], in assay [2], in assay [5], in [6], in [7] and in [8] was “inactive” throughout. Besides, the Potency result in assay [9], in [10], in [11], in assay [12], in assay [13] and in assay [14] was “inactive” in each case. Moreover, in [3], the Potency was 9.44 µM (active). Also, the outcome in assay [4] was inactive.
Consider `COc1ccc(OC)c([C@@H](O)[C@H](C)N)c1`, for which the Potency entry in assay [1], in assay [2], in assay [3], in assay [5], in [6] and in [7] was “inactive” throughout. Besides, the Potency entry in assay [16], in [8], in [9], in assay [10], in assay [17] and in assay [11] was “inactive” in each case. Besides, the Potency result in assay [18], in assay [19], in [13] and in assay [14] was “inactive” throughout. The outcome in assay [4] and in [15] was inactive. In assay [12], the Potency was 29.8 µM (active).
Consider `Cc1cccc([N+](=O)[O-])c1C`, for which the Potency entry in [1] is “inactive”.
For `C=CCOC(=O)c1ccccc1C(=O)OCC=C`, the Potency result in assay [1] was “inactive”.
On to `CCC(=O)O[C@]1(c2ccccc2)CCN(C)C[C@H]1C`, for which the Potency entry in assay [1], in [2], in assay [3], in assay [5], in assay [6] and in assay [16] was “inactive” in each case. For the same compound, the Potency result in assay [11], in assay [12], in assay [18], in assay [19], in [20] and in assay [13] was “inactive” in each case. In [14], the Potency entry was “inactive”. In addition, the outcome in assay [4] and in [15] was inactive. Moreover, in assay [8], the Potency was 21.1 µM (active).
Turning to `Cc1ccc(O)cc1C`, the result in [4] and in assay [15] was inactive. The Potency entry in assay [5], in assay [6] and in [12] was “inactive” in each case.
Take `O=Nc1ccc(Nc2ccccc2)cc1`: the Potency in assay [1] is 61.1 µM (active).
On to `O=S(=O)(O)c1cc(O)ccc1O`, for which the Potency entry in assay [2], in assay [3], in assay [5], in assay [6], in assay [7] and in assay [16] was “inactive” each time. Further, the Potency entry in assay [8], in assay [9], in assay [10], in assay [17], in assay [11] and in assay [12] was “inactive” in each case. Further, the Potency entry in assay [20] was “inactive”. Besides, the compound was called inactive in assay [4] and in [15].
As for `Cc1ccc2ccccc2c1C`, the compound was classed as inactive in assay [4] and in assay [15]. Besides, the Potency result in assay [6] is “inactive”.
Regarding `CCCCC[C@@H](O)C1C(=O)OC(C)[C@H](O)/C=C/C=C/C=C/C=C/C=C(\C)C(O)C(O)C(O)C[C@H](O)C[C@H](O)C[C@H](O)C[C@H](O)C[C@@H]1O` (stereo partly specified), the Potency entry in [2], in assay [3], in assay [5], in assay [6], in [7] and in assay [16] was “inactive” in each case. Moreover, the Potency entry in [8], in assay [9], in assay [10], in assay [17], in assay [11] and in assay [12] was “inactive” throughout. The Potency entry in assay [18], in assay [19], in assay [13] and in assay [14] was “inactive” in each case. The result in [4] and in assay [15] was inactive.
In the case of `CNC(=O)OCC[N+](C)(C)C`, the Potency entry in assay [1], in [2], in assay [3], in [5], in assay [6] and in [7] was “inactive” each time. In addition, the Potency entry in assay [8], in [9], in assay [10], in [17], in assay [11] and in [18] was “inactive” each time. Moreover, the Potency entry in assay [19], in assay [20] and in [14] was “inactive” in each case. The result in assay [4] and in [15] was inactive.

For the origin of these results see PubChem BioAssay (Tox21).
